The full list was thinned out, with hits kept by preference.
Lassa entry inh – inhibitors of Lassa virus binding or cell entry | Potency, µM (titrated, usually from 37.9 µM), for the others: at the top dose activity change, negative = inhibition, actives largely listed as inhibitors | AID 540256 | Lassa virus pseudotype entry inhibition, cell reporter | 1.2% of 300,000 active; calls by dose curve; tested in HEK293 cells; further: potency means the concentration at half of the fitted maximal effect; on the % scale 0 is the no-effect control and ±100 the full control effect; nearly all actives have a fitted effect of over 50% in size
CHX counter – counter-screen for Shiga toxin inhibitors: cycloheximide protein synthesis inhibition; cell reporter, cycloheximide protein synthesis inhibition counterscreen; max response, %; 12% of 300,000 active; AID 2314; in the data active means max response mostly above about 13%, no sharp cut-off; inactive means mostly below about 14%; further: read at 38.3 µM for the half of the compounds with a filed dose; 0% is about no effect
Marburg entry inh – Marburg virus entry inhibition. 1.8% of 300,000 active. AID 540276. Marburg virus pseudotyped entry inhibition, cell reporter. Potency, µM (top dose mostly 37.8 µM), for inactives: at the highest dose activity change, negative = inhibition, actives largely listed as inhibitors; calls by dose curve; tested in HEK293 cells; further: potency means the concentration at half of the fitted maximal effect; on the % scale 0 is the no-effect control and ±100 the full control effect
Vaccinia Venus – inhibitors of vaccinia virus (Venus reporter) | Vaccinia virus Venus reporter expression, fluorescence | Potency, µM (top dose mostly 36.5 µM), for the others: at the top dose activity change, negative = inhibition, usual class: inhibitors | 0.46% of 330,000 active; calls by dose curve; tested in A549 cells; further: potency means the concentration at half of the fitted maximal effect; on the % scale 0 is the no-effect control and ±100 the full control effect; nearly all actives have a fitted effect of over 30% in size
Shiga toxin inh – inhibitors of Shiga toxin in Vero cells; Vero cells, Shiga toxin protein synthesis inhibition reporter; inhibition, % at 38.7 µM; 9.2% of 290,000 active; in the data active means inhibition mostly above about 28%, no sharp cut-off; inactive means mostly below about 43%; further: 0% is about no effect
VACV mCherry inh – vaccinia inhibition (mCherry reporter) | AID 720579 | 0.63% of 310,000 active | Vaccinia virus mCherry reporter infection, fluorescence | Potency, µM (highest dose often 36.5 µM), without a hit: at the top dose activity change, negative = inhibition, usual class: inhibitors; calls by dose curve; tested in A549 cells; further: potency means the concentration at half of the fitted maximal effect; on the % scale 0 is the no-effect control and ±100 the full control effect; nearly all actives have a fitted effect of over 35% in size
* hit, by the source's call; i = inactive; ? = inconclusive; . = no result given; [ ] = dose if it differs, or a comment.

SMILES | Lassa entry inh | CHX counter | Marburg entry inh | Vaccinia Venus | Shiga toxin inh | VACV mCherry inh
Cc1ccc(-c2nc(CS(=O)(=O)CC(=O)Nc3ccc(Br)cc3F)c(C)o2)cc1 | 18%[46.1 µM] | . | 6%[46.1 µM] | -3% | . | -14%
O=C(NCCC(=O)N(CCc1ccccc1)Cc1ccccc1)c1ccccc1Cl | -11% | . | ? | -8% | . | -6%
CCCOc1ccc(-c2nc(N3CCN(C)CC3)c3ccccc3n2)cc1 | . | 33* | . | . | 61* | .
Cc1ccc(C2=NC3(CCCC3)NC2=S)cc1 | ? | 22* | 16%[46.1 µM] | -18% | 91 | -13%
CCCCn1c(=O)c2oc3ccccc3c2n(Cc2ccc(OC)cc2)c1=O | 5%[46.1 µM] | . | . | -9% | . | -11%
Nc1nonc1-c1nc2cnccc2n1C1CCCCC1 | -15% | . | . | . | . | .
CCN(CC)C(=S)SCC(=O)Nc1cccc(C(F)(F)F)c1 | -20% | . | -21% | -16% | . | -11%
Cc1ccsc1/C=N/NC(=O)CNC(=O)c1ccco1 | ? | 7 | ? | 0% | 39 | i
COc1ccc(Cc2nnc(NC(=O)C(C)C)s2)cc1 | -27% | -1 | -3%[46.1 µM] | -7% | -2 | -5%
Cc1[nH][nH]c(=O)c1N=Nc1ccccc1C#N | . | 50* | . | . | 40 | .
Cc1ccccc1OCc1nc2ccccc2c(=O)n1/N=C/c1cn[nH]c1-c1ccc(Br)cc1 | ? | 13* | ? | -9% | 23 | -8%
COc1ccc(-c2cc(C(=O)O)c3ccccc3n2)c(OC)c1 | 1% | -2 | 22%[46.1 µM] | -11% | 1 | .
COc1ccccc1NC(CC(=O)c1ccccc1)C(=O)OCC(=O)c1ccc(C)cc1 (stereo not drawn) | -18% | 33* | -7% | -4% | 73* | -13%
CCOc1ccc(CCNC(=O)c2c3c(nc4ccccc24)C(=O)N(C2CCCCC2)C3)cc1 | -23%[46.1 µM] | . | . | -17% | . | i
O=C(CN1CCOCC1)Nc1ccc(OC(F)(F)F)cc1 | . | 21* | . | . | 28 | .
Cc1cc(Cl)ccc1OCC(=O)N(Cc1ccco1)Cc1ccco1 | 6%[46.1 µM] | . | 6%[46.1 µM] | -3% | . | 14%
Cc1cccc2c1[nH]c1nc(N/N=C\c3ccco3)nnc12 | . | 15 | 1% | . | -11 | .
C=CCn1c(C)cc(C(=O)Cn2ncc(Cl)c(Cl)c2=O)c1C | ? | 42* | ? | ? | 73* | ?
CN(C)S(=O)(=O)c1ccc(C(=O)OCc2ccc([N+](=O)[O-])cc2)cc1 | . | 13* | . | -4% | 18 | i
O=C(NCc1nc2ccccc2[nH]1)c1c(F)c(F)c(F)c(F)c1F | 2% | -5 | ? | -24% | 12 | ?
CCOc1ccccc1-c1nnc2n1N=C(c1cc(OC)cc(OC)c1)CS2 | . | 12 | . | . | -6 | .
Cn1c(N)c(C(=O)Nc2ccccc2F)sc1=S | . | 9.0* | . | . | 25 | .
O=C(Nc1cccc(F)c1)Nc1nnc([C@@H]2O[C@H](CO)[C@@H](O)[C@H]2O)s1 | . | . | . | 11% | . | 18%
CN(C)CCCN(C(=O)c1cccs1)c1nc2ccc(F)cc2s1 | 22%[46.1 µM] | . | . | -13% | . | -15%
S=C(NCCc1ccccc1)N1CCOCC1 | 26% | 40* | 0% | -12% | 75* | -11%
SMILES | Lassa entry inh | CHX counter | Marburg entry inh | Vaccinia Venus | Shiga toxin inh | VACV mCherry inh
Cc1cc(=O)n2c(C(=O)Nc3ccc(C(=O)OC(C)C)cc3)c(C(=O)Nc3ccccc3)sc2n1 | 23µM* | 0 | ? | . | -3 | .
Cc1cc(/C=C2\C(=O)NN(c3ccccc3)C2=O)c(C)n1-c1ccccc1O | . | 34* | . | . | 46* | .
O=C(c1cc(F)ccc1F)C1CCCN(C(=O)CCc2cnccn2)C1 (stereo not drawn) | -4% | -1 | 16%[46.1 µM] | -11% | -37 | -8%
CC(=O)c1sc2nc(-c3ccccc3)cc(C)c2c1N | -7%[46.1 µM] | -2 | -10%[46.1 µM] | -7% | -12 | i
CCOc1ccc(/C=C/c2nc(C#N)c(NCCc3ccccc3)o2)cc1 | -6%[46.1 µM] | . | ? | ? | . | i
COC(=O)c1[nH]c2cccc(Cl)c2c1NC(=O)CN(C)C1CCCCC1 | -2% | -11 | 11µM* | -9% | -12 | .
COC(=O)C1=CN(c2ccc3c(c2)OCO3)C(N)=C(C#N)C1c1cccc(F)c1 (stereo not drawn) | . | . | . | -23% | . | ?
COC(=O)[C@H](C)NC(=O)c1cc2c(cn1)[nH]c1ccccc12 | 6%[46.1 µM] | 15* | 21%[46.1 µM] | 2% | 24 | -9%
COc1cccc(N/C=C/C(=O)c2ccc(Br)cc2)c1 | ? | . | ? | -19% | . | -24%
Cc1ccc(-c2nc3sc4c(c3c(=O)n2N)CCCC4)cc1 | ? | 59* | ? | . | 38 | .
c1csc(-c2nnsc2-c2nc3ccccc3[nH]2)c1 | 4% | 24 | 9%[46.1 µM] | -6% | 45 | -15%
CCN1CCN(C(=S)Nc2cccc([N+](=O)[O-])c2)CC1 | 29% | 3 | 5% | -8% | -16 | -10%
COc1nc(-c2ccccc2)ccc1-c1noc(-c2ccco2)n1 | -1% | 34* | 4%[46.1 µM] | ? | 71* | -11%
CCOc1ccc(C(CC(=O)O)NC(=O)C(Sc2ccccc2)c2ccccc2)cc1 (stereo not drawn) | 12% | -6 | -11%[46.1 µM] | 11% | 0 | -12%
COc1ccc(C=C2C(=O)NC(=S)NC2=O)cc1OC | 13%[46.1 µM] | . | 0%[46.1 µM] | -8% | . | -13%
Cc1cc(OCC(=O)O/N=C(\N)c2ccccc2)cc(C)c1Cl | 23% | 5 | 20% | 0% | 9 | i
Cc1cccc(C)c1NC(=O)CCCSc1nc2ccccc2s1 | ? | 8 | -25% | -14% | 35 | -11%
Cc1cccc(CSc2ncnc3ccccc23)c1 | 3% | 22* | -6%[46.1 µM] | -20% | 62* | -18%
CCOC(=O)N1CCN(C(=O)c2cc(-c3ccc(OCC)cc3)nc3ccccc23)CC1 | 4.6µM* | 37* | ? | . | 66* | .
Cc1ccc(/C=N/NC(=O)c2csc3c2CCCC3)cc1 | ? | 27* | ? | -26% | 101* | -18%
CCC1CCCCN1C(=O)COc1ccc(N(C)S(=O)(=O)c2ccc(C)cc2)cc1 (stereo not drawn) | . | 1 | . | . | 22 | .
Cc1ncc(CN2CCCC(C(=O)c3ccc(C(C)(C)C)cc3)C2)s1 (stereo not drawn) | . | 9.9* | . | . | 44 | .
C/C(N)=C(/C#N)C(=O)CSc1nnc(Nc2cccc(C)c2)s1 | ? | 31* | 17% | -18% | 67* | -14%
O=C(Nc1ccccc1)c1csc(-c2ccccc2)n1 | -17% | 26* | ? | -3% | 43* | i
COc1ccccc1Nc1nc(Cl)c(C=O)s1 | -24% | 48* | -22%[46.1 µM] | -9% | 80 | ?
COc1ccc(OC)c(NC(=O)Nc2ccc3c(c2)CCC3)c1 | . | 19* | . | . | 28* | .
O=C(Cc1ccc(Cl)cc1)NCC(=O)N1CCN(Cc2ccccc2)CC1 | -11% | 2 | ? | -16% | -26 | -19%
COP(=O)(OC)C(Nc1ccc(C)cc1)c1ccc([N+](=O)[O-])cc1 (stereo not drawn) | ? | 44* | 26% | -10% | 25* | -13%
CCCCCCC(C)(C)c1ccc([C@@H]2C[C@H](O)CC[C@@H]2CCCO)c(O)c1 | . | . | 13µM* | . | . | .
